Several values for one entry are separate records, joined by “and”; a condition that tells them apart may be missing. Identical values can stand only once. Records with an inconclusive call do not appear. The source holds several records for some structures; these can differ, active in one and inactive in another. Activity calls are given as the source filed them. Calls come from the whole dose curve.

This note sets out measurements from PubChem BioAssay (NCATS).

The nature of the test: qHTS Assay for Lipid Storage Modulators (AID 1519). For activity change, negative = inhibition: % is set by controls: 0 for no effect and ±100 for the full control effect. The following applies: Drosophila S3 cells, BODIPY lipid droplet/cell ratio, laser cytometry, cells loaded with oleic acid. The text has this:
NIH Molecular Libraries Probe Production Centers Network [MLPCN]
NIH Chemical Genomics Center [NCGC]
Assay Submitter (PI): Beller, Mathias; Max-Planck-Institut fur Biophysikalische Chemie
NCGC Assay Overview: Storing lipids as a reservoir for energy or the anabolism of elementary metabolites is a common feature of probably all cells and is conserved from bacteria to humans. The universal cellular lipid storage organelle is the so-called lipid storage droplet (LD). Although ubiquitous, LDs share a simple structure composed of a hydrophobic core that harbors the storage lipids, which is shielded by a droplet-specific phospholipid monolayer to which proteins are attached. The current model of LD biogenesis involves an incorporation of the lipid core into the membrane leaflets of the endoplasmic reticulum (ER) followed by a subsequent budding-like maturation of a LD, which ultimately pinches off. Once released, LD volume can increase by localized lipogenesis or fusion of existing droplets. Storage lipids are re-mobilized enzymatically by lipase activity. Lipase regulation in the adipocyte is heavily studied and involves multiple components including catecholamine signaling, the LD-associated proteins Perilipin and comparative gene identification-58 (CGI-58) and at least two lipases named hormone sensitive lipase (HSL) and adipocyte triglyceride lipase (ATGL). LD regulation outside of the adipocyte is poorly understood and only few components are known. However, there is an urgent need to learn more about ectopic fat depots as mislocalized storage of lipids, for example in the liver or muscle, is an eminent health problem associated with insulin resistance or the metabolic syndrome. We developed a laser-scanning cytometer assay to enable 1,536-well screening and combined the results of the small molecules screen with an RNAi database based on lipid storage.
NCGC Assay Protocol Summary:
We dispensed 4 uL of cells at 1.25 x 10^6 cells/mL into LoBase Aurora COC 1,536-well plates (black walled, clear bottom) with a bottle-valve solenoid-based dispenser (Aurora) to obtain 5,000 cells/well. Triacsin C (Sigma-Aldrich T-4540), an inhibitor of long-chain fatty acyl CoA synthetase that blocks synthesis of triglycerides, was used as a positive control for lipid under-storage. A total of 23 nL of compound solution of different concentrations were transferred to the assay plates using a Kalypsys pin tool equipped with a 1,536-pin array containing 10-nL slotted pins (FP1S10, 0.457-mm diameter, 50.8 mm long; V&P Scientific). One microliter of oleic acid (400 uM) was added, and the plate was lidded with stainless steel rubber gasket lined lids containing pinholes. […] Fluorescence was detected by excitation of the fluorophores with a 488-nm laser on an Acumen Explorer (TTP Lab Tech). The total intensity in channel 1 (500-530 nm) reflected lipid droplet accumulation. […] The ratio of the total intensity in PMT channel 1 over total intensity of channel 3 was also calculated. Percent activity was computed relative to an internal control (100% inhibited lipid droplet deposition due to the presence of 20 uM Triacsin C), which was added to 32 wells/plate.
On the technique in general: In qHTS, concentration-response curves come from the screen itself.

Where [1] appears, read: measured here: cell count channel max response.
The mark [2] stands for this setting: measured here: lipid channel max response.
Potency is the fitted concentration of half-maximal effect.

`O=P1(NCCCl)OCCCN1CCCl` (configuration not stated): the activity change, negative = inhibition (at 25.7 µM (top of the series)) was -0.105% (inactive). Also, the max response reads like this: under setting [1], -5.65%; under setting [2], -6.2%.
Take `Cc1cccc(C)c1NC1=NCCCS1`: the activity change, negative = inhibition is 0.794% (inactive) (at 25.7 µM (top of the series)) and 0.68% (inactive) (at 57.5 µM (top of the series)). Also, the max response is, setting by setting: under setting [1], 4% and -18.4%; under setting [2], 4.95% and -18.3%.
Regarding `CC(C)C(=O)Nc1ccc([N+](=O)[O-])c(C(F)(F)F)c1`, the activity change, negative = inhibition (at 25.7 µM (top of the series)) was -0.701% (inactive) and the activity change, negative = inhibition (at 57.5 µM (top of the series)) was 9.96% (inactive). For the same compound, the max response under setting [1] was -6.26% and 5.61%; the max response under setting [2] was -1.94% and 19.5%.
Turning to `Fc1ccc(C(OCCN2CCN(CCCc3ccccc3)CC2)c2ccc(F)cc2)cc1`, under “at 25.7 µM (top of the series)”, the activity change, negative = inhibition was -2.3% (inactive). The max response is -18.7% under setting [1] and -16.6% under setting [2].
For `Nc1ccncc1`, under “at 57.5 µM (top of the series)”, the activity change, negative = inhibition is -5.36% (inactive) and 3.03% (inactive). Besides, the max response was -7.26% and -3.5% under setting [1]; -10.8% and 8.53% under setting [2].
Consider `CN1C[C@H](CNC(=O)OCc2ccccc2)C[C@@H]2c3cccc4c3c(cn4C)C[C@H]21`, for which the activity change, negative = inhibition (at 57.5 µM (top of the series)) is 1.3% (inactive). For the same compound, the max response under setting [1] was -34% and the max response under setting [2] was -33%.
Regarding `O=c1c(O)c(-c2ccc(O)c(O)c2)oc2cc(O)cc(O)c12`, the Potency was 39.8 µM (active). For the same compound, for the setting “at 57.5 µM (top of the series)”, the activity change, negative = inhibition is 8.54% (inactive). Also, the max response under setting [1] was -77.5% and 18.5%. Further, the max response under setting [2] is -93.3% and 29.8%.
For the compound `COc1ccccc1N1CCNCC1`, the activity change, negative = inhibition (at 57.5 µM (top of the series)) is 3.26% (inactive) and 0.382% (inactive). In addition, the max response is, setting by setting: under setting [1], 10.9% and -13.3%; under setting [2], 15.1% and -12.9%.
In the case of `CNCCC(Oc1ccc(C(F)(F)F)cc1)c1ccccc1` (configuration not stated), for the setting “at 57.5 µM (top of the series)”, the activity change, negative = inhibition was 1.75% (inactive). The max response runs as follows: under setting [1], -0.474%; under setting [2], 3.92%.
For `NCC(CC(=O)O)c1ccc(Cl)cc1` (configuration not stated), in that order: 7.61% (inactive), 16.5% and 28.7%.
On to `CCCC(C)(COC(N)=O)COC(=O)NC(C)C` (configuration not stated), for which the activity change, negative = inhibition (at 57.5 µM (top of the series)) is 3.44% (inactive) and -3.03% (inactive). Further, the max response under setting [1] was 20.3% and 29.2%; the max response under setting [2] is 29.5% and 22.2%.
As for `NCC(O)c1ccc(O)cc1` (configuration not stated), for the setting “at 57.5 µM (top of the series)”, the activity change, negative = inhibition is 5.18% (inactive). For the same compound, the max response was 15.4% under setting [1] and 23.7% under setting [2].
With `CC(C)CC(N(C)C)C1(c2ccc(Cl)cc2)CCC1` (configuration not stated), for the setting “at 57.5 µM (top of the series)”, the activity change, negative = inhibition is 0.545% (inactive). Besides, the max response reads like this: under setting [1], 5.29%; under setting [2], 6.62%.
